The values below come from PubChem BioAssay AID686954 (Sanford-Burnham Center for Chemical Genomics, 2013).

Out of some 30,000 compounds screened, about 240 (0.8%) were called active. For the sample, actives were picked, then their nearest neighbours and some compounds at random. A number with no mark means an inactive call.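 How the source made its calls: active means at 10 µM dose, at least 30% inhibition, measured as corrected fluorescence normalized to stimulator and neutral control wells; inactive means the rest.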 Peptide text beside a SMILES is read from it. * marks the point of attachment. Bz = O=C(c1ccccc1)*

The target in this assay is Protein artemis (Homo sapiens) (UniProt Q96SD1). The experiment in a line: Artemis endonuclease inhibitors, primary screen, biochemical, fluorescence intensity, FAM/BHQ-1 hairpin substrate (AID 686954). Particulars: recombinant Artemis, quenched FAM hairpin cleavage fluorescence; at 10 µM; stronger effect = higher value.
Chain of Protein artemis (Homo sapiens) (Q96SD1 whole entry, looked up): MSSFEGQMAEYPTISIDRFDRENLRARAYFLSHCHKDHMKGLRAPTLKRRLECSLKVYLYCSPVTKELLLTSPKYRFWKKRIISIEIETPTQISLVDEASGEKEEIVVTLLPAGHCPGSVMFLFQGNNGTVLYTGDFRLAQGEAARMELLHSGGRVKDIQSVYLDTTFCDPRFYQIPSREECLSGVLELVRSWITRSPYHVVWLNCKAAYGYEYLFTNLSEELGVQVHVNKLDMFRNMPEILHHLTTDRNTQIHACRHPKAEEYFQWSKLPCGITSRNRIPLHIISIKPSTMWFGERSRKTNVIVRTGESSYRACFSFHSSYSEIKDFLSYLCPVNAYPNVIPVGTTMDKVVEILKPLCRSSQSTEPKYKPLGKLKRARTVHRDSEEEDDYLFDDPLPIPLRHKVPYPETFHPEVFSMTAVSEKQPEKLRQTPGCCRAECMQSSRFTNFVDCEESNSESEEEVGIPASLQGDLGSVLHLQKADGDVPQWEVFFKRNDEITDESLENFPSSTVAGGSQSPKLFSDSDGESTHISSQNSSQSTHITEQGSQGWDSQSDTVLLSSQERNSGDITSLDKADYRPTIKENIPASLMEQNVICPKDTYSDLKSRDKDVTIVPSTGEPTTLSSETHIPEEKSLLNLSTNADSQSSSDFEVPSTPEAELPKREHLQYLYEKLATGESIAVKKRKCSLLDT
For orientation: inhibition means the change of the read-out against control, counted positive when it falls. For `CC(=O)c1ccc(Cc2ncc(C(F)(F)F)cc2Cl)s1`, the inhibition was -6.84%.
Regarding `CCN(CC)Cc1cc(C(C)=O)ccc1O`, the inhibition is -4.35%.
For `O=C(/C=C/c1ccccc1)c1ccoc1`, the inhibition is -1.46%.
Under `CSc1ccc(C#N)cc1NC(=O)c1cccc(Cl)c1` stands -11%; under `O=C(Cc1ccc(S(=O)(=O)N2CCCC2)s1)NC1CCCCCC1`, 0.64%; under `COCCNc1nc(-n2nc(C)cc2C)nc2sc3c(c12)CCCC3`, 52.7% (active).
Under `CCC(=O)NC(Nc1nc2ccc(C)cc2s1)(C(=O)OC)C(F)(F)F` (stereo not drawn) stands -8.44%; under `Cc1cccc(N2CCN(C(c3ccc(N(C)C)cc3)c3nnnn3C(C)(C)C)CC2)c1C` (stereo not drawn), 4.46%.
Under `COc1ccc(C(=O)N2CC3(C)CC2CC(C)(C)C3)cc1OC` (stereo not drawn) stands -3.98%; under `Cc1sc(NC(=O)C2C3CCC(O3)C2C(=O)O)c(C(=O)OC(C)C)c1-c1ccc(Cl)cc1` (stereo not drawn), 34% (active); under `C=CCNc1cnn(-c2ccc(C)cc2)c(=O)c1Cl`, 3.95%.
As to `CC(=O)Oc1ccc(C)cc1N1C(=O)c2ccc(C(=O)O)cc2C1=O`, the inhibition is 0.06%.
Under `CCC1(C)Cc2c(sc3nc(SC)nc(N)c23)CO1` (stereo not drawn) stands -3.48%.
For the molecule `O=C(NN1C(=O)C2C3C=CC(C4CC34)C2C1=O)c1ccc(Cl)cc1` (stereo not drawn), the inhibition is -4.12%.
Under `CCOc1cc(C(=S)N2CCOCC2)ccc1O` stands 44.1% (active); under `CCOC(=O)C1=C(CNC2CCCCC2)NC(=O)NC1c1cc(C)ccc1C` (stereo not drawn), -5.92%.
Under `O=C1OC(c2ccc(Cl)cc2)=N/C1=C\c1cccnc1` stands -6.03%.
Under `Cc1ccsc1/C=C1\SC(N2CCOCC2)=NC1=O` stands -5.58%.
Consider `O=C(Oc1cccnc1)c1cc2ccccc2oc1=O`, for which the inhibition is 4.63%.
Under `c1ccc(-c2nccc(-c3ccc(-n4cnc5ccccc54)cc3)n2)nc1` stands 100% (active).
On to `CCc1ccc(/C=N/NC(=O)c2ccc(OC3CCCC3)cc2)s1`, for which the inhibition is 14.9%.
Under `COCCCn1c(SCC(=O)Nc2ccccc2)nnc1-c1ccncc1` stands -5.35%; under `Nc1c(-c2ccc(F)cc2)cnn1C1CCS(=O)(=O)C1` (stereo not drawn), -12.3%; under `Cc1ccc(/C=N/NC(=O)c2sccc2OCc2ccc(F)cc2)cc1`, 22.2%.
Consider `CC1(C)CCCC2=C1CC1C(=O)N(c3ccccc3)C(=O)C1C2` (stereo not drawn), for which the inhibition was -1.84%.
Under `Cc1cc(C)n2nc(C(=O)NC(C)(C)C)nc2n1` stands -8.47%; under `CCCCNC(=O)CSc1nc2ccc(NC(=O)CSc3nnc(COc4ccccc4C)n3C)cc2s1`, 1.88%.
Under `CS(=O)(=O)n1nc(-c2ccccc2)nc1NCc1ccco1` stands -21.9%; under `O=C(COc1cc(Cl)c(Cl)cc1Cl)NC(=O)NC1CCCC1`, 5.4%.
Under `Cc1cc(-c2ccccc2)n2nc(C)c(-c3ccccc3)c2n1` stands -3.76%; under `NC(=O)COc1ccc(/C=N/NC(=O)C2CCCN2S(=O)(=O)c2ccc(Cl)cc2)cc1` (stereo not drawn), 0.47%; under `O=c1c2ccccc2nc2n1C(CSc1ccc(F)cc1)CN2` (stereo not drawn), -16.9%.
Consider `CCn1c(COc2ccccc2)nnc1SCC(=O)Nc1ccc2c(c1)OCCO2`, for which the inhibition was -7.11%.
Consider `CSc1ccc(C#N)cc1NC(=O)c1ccc(Cl)cc1`, for which the inhibition was -3.87%.
Take `Cc1ccc(SCC(=O)Nc2ncc(C)s2)cc1`: the inhibition was 3.54%.
For the molecule `COc1ccc(-c2nc3ccccc3n2CCC(C)C)cc1OC`, the inhibition is 7.4%.
Under `O=C(NC1CCC(O)CC1)c1ccc(S(=O)(=O)NCc2ccco2)cc1` (stereo not drawn) stands -0.49%.
Take `Cc1cc(=O)n2c3c(cccc13)CCC2`: the inhibition is -4.67%.
As to `Cc1cccc(CSc2nnc(NC(=O)CSc3nnc(C)s3)s2)c1`, the inhibition was 4.19%.
Under `CCOc1c(Cl)cc(/C=N/O)cc1OC` stands -3.96%; under `CC1(C)Cc2ccccc2-c2nnc(-c3cccc(O)c3)n21`, -6.85%; under `Cc1ccc2[nH]c3c(=O)n(Cc4ccccn4)cnc3c2c1`, 3.97%.
For the molecule `COc1ccc(CN2CCn3ncc(C(=O)Nc4ccc(Cl)cc4Cl)c3C2=O)cc1`, the inhibition is -5.33%.
Under `COCc1cc(C)nc2sc(C(=O)NC3CCCCC3)c(N)c12` stands -2.12%; under `CCC(=O)NNc1cc(=O)c2c(=O)n(C)c(=O)n(C)c2[nH]1`, 0.17%; under `Cc1oc2nc(SCC(=O)NCc3cccnc3)nc(N)c2c1C`, 2.99%.
For `Cc1nnc(SCC(=O)NCCOc2ccc(Cl)cc2)n1-c1ccccc1`, the inhibition was -3.78%.
As to `NC(=O)C1CCN(C(=O)c2ccc(C(F)(F)F)cc2)CC1`, the inhibition is -5.95%.
As to `CCC(C)NC(=O)c1cc(Cl)ccc1OC` (stereo not drawn), the inhibition is 1.25%.
On to `Cc1cc(N2C(=O)C(=O)/C(=C(/O)c3ccc(Cl)cc3)C2c2cccc(Br)c2)no1` (stereo not drawn), for which the inhibition was 40% (active).
On to `COc1ccc(-c2n[nH]c(C)c2-c2ccc(OC)c(OC)c2)c(O)c1`, for which the inhibition was -3.87%.
As for `NC(=O)c1ccccc1NC(=O)c1ccccc1F`, the inhibition was 3.21%.
Under `Cc1ccc(Cn2c(NC(=O)c3ccco3)nc3ccccc32)cc1` stands 0.73%; under `COc1ccc(/C(O)=C2/C(=O)C(=O)N(c3nc(C)c(C)s3)C2c2ccco2)cc1` (stereo not drawn), 8.17%.
Under `O=c1c2ccccc2c(-c2ccc(F)cc2)nn1-c1ccc(C(F)(F)F)cc1` stands 5.92%; under `CC(=O)N1Cc2ccccc2CC1C(=O)O` (stereo not drawn), -0.69%; under `CCNc1nc(N)nc(-c2cc(Cl)ccc2OC)n1`, -15.5%.
As for `CCOC(=O)Nc1sc(C(=O)N(C)C)c(C)c1C(=O)OCC`, the inhibition was 7.1%.
As to `N#C/C(=C(/O)COc1cccc2ccccc12)c1nc2ccccc2[nH]1`, the inhibition is -3.72%.
Under `O=C(NC(Cc1ccccc1)C(=O)N1CCCC1C(=O)O)c1ccccc1` (stereo not drawn) (Bz-Phe-Pro-OH; configuration not given here) stands 3.37%; under `CC(=O)Oc1ccc(NC(=O)CCC2CCCCC2)c(C(=O)O)c1`, -1.44%.
For `O=C(/C=C/c1cc2c(cc1Br)OCO2)NCc1ccc(Cl)cc1`, the inhibition is -4.49%.
Under `CCCC(C(=O)NCc1ccco1)N(C(=O)CNS(=O)(=O)c1ccccc1)C1CCCC1` (stereo not drawn) stands 9.71%.
